Test results as given in article PMC11006913.

target: MSX2 (Homo sapiens, UniProt P35548 130-214); assay: PBM; 200 nM protein, PBS; details: dsDNA, one strand shown
Sequence (P35548 130-214): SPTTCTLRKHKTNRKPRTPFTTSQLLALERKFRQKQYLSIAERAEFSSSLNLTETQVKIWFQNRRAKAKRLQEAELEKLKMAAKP

**Q.** CGAGGCAC was tested. Which binding signal did it give?
**A.** 9.5 upbm affinity estimate (log intensity, higher = more binding, comparable within an allelic series)

target: ALX3 (Homo sapiens, UniProt O95076 139-225); assay: PBM; 200 nM protein, PBS; details: dsDNA, one strand shown
Sequence (O95076 139-225): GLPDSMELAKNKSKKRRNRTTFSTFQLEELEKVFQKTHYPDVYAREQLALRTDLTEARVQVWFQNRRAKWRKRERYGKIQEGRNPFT

**Q.** CCAGGCAG was tested. Which binding signal did it give?
**A.** 7.65 upbm affinity estimate (log intensity, higher = more binding, comparable within an allelic series)

**Q.** For ATTAATCA, which binding signal is on record?
**A.** 12.3 upbm affinity estimate (log intensity, higher = more binding, comparable within an allelic series)

**Q.** With ACCGCCGG as the sequence, how does the binding signal read?
**A.** 7.95 upbm affinity estimate (log intensity, higher = more binding, comparable within an allelic series)

**Q.** For CAGACCCC, which binding signal is on record?
**A.** 7.61 upbm affinity estimate (log intensity, higher = more binding, comparable within an allelic series)

**Q.** For CCCTTGCG, which binding signal is on record?
**A.** 7.65 upbm affinity estimate (log intensity, higher = more binding, comparable within an allelic series)

**Q.** CAGGCCCC was tested. Which binding signal did it give?
**A.** 7.63 upbm affinity estimate (log intensity, higher = more binding, comparable within an allelic series)

target: T1, PAX4 (Homo sapiens, UniProt O43316 9-242, F177Y); assay: PBM; 200 nM protein, PBS; details: dsDNA, one strand shown
T1 sequence: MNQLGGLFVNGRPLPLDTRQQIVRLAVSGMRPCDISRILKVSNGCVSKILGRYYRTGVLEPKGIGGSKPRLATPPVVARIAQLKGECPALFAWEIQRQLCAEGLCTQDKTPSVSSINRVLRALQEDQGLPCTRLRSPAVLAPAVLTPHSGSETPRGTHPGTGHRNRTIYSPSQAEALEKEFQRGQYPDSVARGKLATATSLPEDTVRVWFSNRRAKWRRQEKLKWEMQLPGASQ

**Q.** With ATTAATCA as the sequence, how does the binding signal read?
**A.** 11 upbm affinity estimate (log intensity, higher = more binding, comparable within an allelic series)

**Q.** With AGGGGGGG as the sequence, how does the binding signal read?
**A.** 9.09 upbm affinity estimate (log intensity, higher = more binding, comparable within an allelic series)

**Q.** For GTGGGGGA, which binding signal is on record?
**A.** 9.43 upbm affinity estimate (log intensity, higher = more binding, comparable within an allelic series)

**Q.** How did the binding signal turn out when CGGGCTTC was run?
**A.** 9.09 upbm affinity estimate (log intensity, higher = more binding, comparable within an allelic series)

target: VAX1 (Homo sapiens, UniProt Q5SQQ9 86-172); assay: PBM; 200 nM protein, PBS; details: dsDNA, one strand shown
Sequence (Q5SQQ9 86-172): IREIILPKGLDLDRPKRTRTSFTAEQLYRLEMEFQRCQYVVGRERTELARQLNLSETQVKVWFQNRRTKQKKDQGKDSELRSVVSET

**Q.** Which binding signal does the source give for TAATGACA here?
**A.** 12.8 upbm affinity estimate (log intensity, higher = more binding, comparable within an allelic series)

**Q.** For TCCCAGGA, which binding signal is on record?
**A.** 7.2 upbm affinity estimate (log intensity, higher = more binding, comparable within an allelic series)

**Q.** TAATGATA was tested. Which binding signal did it give?
**A.** 12.7 upbm affinity estimate (log intensity, higher = more binding, comparable within an allelic series)

**Q.** How did the binding signal turn out when ACCGCCGG was run?
**A.** 7.52 upbm affinity estimate (log intensity, higher = more binding, comparable within an allelic series)

**Q.** For TTAATGAA, which binding signal is on record?
**A.** 12.7 upbm affinity estimate (log intensity, higher = more binding, comparable within an allelic series)

**Q.** Which binding signal does the source give for CCTAATGA here?
**A.** 13.2 upbm affinity estimate (log intensity, higher = more binding, comparable within an allelic series)

**Q.** With CAGACCCC as the sequence, how does the binding signal read?
**A.** 6.95 upbm affinity estimate (log intensity, higher = more binding, comparable within an allelic series)

**Q.** Which binding signal does the source give for GGTAATGA here?
**A.** 12.8 upbm affinity estimate (log intensity, higher = more binding, comparable within an allelic series)

**Q.** How did the binding signal turn out when CATCATTA was run?
**A.** 12.9 upbm affinity estimate (log intensity, higher = more binding, comparable within an allelic series)

**Q.** Which binding signal does the source give for ATAATGAC here?
**A.** 12.6 upbm affinity estimate (log intensity, higher = more binding, comparable within an allelic series)

**Q.** For GATAATGA, which binding signal is on record?
**A.** 12.9 upbm affinity estimate (log intensity, higher = more binding, comparable within an allelic series)

target: ALX3 (Homo sapiens, UniProt O95076 139-225, L168Q); assay: PBM; 200 nM protein, PBS; details: dsDNA, one strand shown
Sequence (O95076 139-225 L168Q): as the sequence (O95076 139-225) above, with L30Q counted along it

**Q.** CCAGGCAG was tested. Which binding signal did it give?
**A.** 7.7 upbm affinity estimate (log intensity, higher = more binding, comparable within an allelic series)

**Q.** How did the binding signal turn out when ATTAATCA was run?
**A.** 10.2 upbm affinity estimate (log intensity, higher = more binding, comparable within an allelic series)

**Q.** For ACCGCCGG, which binding signal is on record?
**A.** 7.7 upbm affinity estimate (log intensity, higher = more binding, comparable within an allelic series)

**Q.** CAGACCCC was tested. Which binding signal did it give?
**A.** 7.69 upbm affinity estimate (log intensity, higher = more binding, comparable within an allelic series)

**Q.** Which binding signal does the source give for CCCTTGCG here?
**A.** 7.59 upbm affinity estimate (log intensity, higher = more binding, comparable within an allelic series)

**Q.** How did the binding signal turn out when CAGGCCCC was run?
**A.** 7.69 upbm affinity estimate (log intensity, higher = more binding, comparable within an allelic series)

target: HOXC9 (Homo sapiens, UniProt P31274 178-260, R222W); assay: PBM; 200 nM protein, PBS; details: dsDNA, one strand shown
Sequence (P31274 178-260 R222W): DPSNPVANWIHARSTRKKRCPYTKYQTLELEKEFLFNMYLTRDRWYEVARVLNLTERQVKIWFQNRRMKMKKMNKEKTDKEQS

**Q.** TCCCAGGA was tested. Which binding signal did it give?
**A.** 9.72 upbm affinity estimate (log intensity, higher = more binding, comparable within an allelic series)

**Q.** How did the binding signal turn out when AGGGGGGG was run?
**A.** 9.11 upbm affinity estimate (log intensity, higher = more binding, comparable within an allelic series)

**Q.** With CCGGACCA as the sequence, how does the binding signal read?
**A.** 9.77 upbm affinity estimate (log intensity, higher = more binding, comparable within an allelic series)

**Q.** CGCCGAAG was tested. Which binding signal did it give?
**A.** 9.77 upbm affinity estimate (log intensity, higher = more binding, comparable within an allelic series)

**Q.** For CGTGGCGC, which binding signal is on record?
**A.** 9.81 upbm affinity estimate (log intensity, higher = more binding, comparable within an allelic series)

**Q.** How did the binding signal turn out when CGGGGGTC was run?
**A.** 9.59 upbm affinity estimate (log intensity, higher = more binding, comparable within an allelic series)

**Q.** How did the binding signal turn out when CCTACCGC was run?
**A.** 9.71 upbm affinity estimate (log intensity, higher = more binding, comparable within an allelic series)

**Q.** Which binding signal does the source give for CGAGGCAC here?
**A.** 9.7 upbm affinity estimate (log intensity, higher = more binding, comparable within an allelic series)

target: ALX3 (Homo sapiens, UniProt O95076 139-225, L168V); assay: PBM; 200 nM protein, PBS; details: dsDNA, one strand shown
Sequence (O95076 139-225 L168V): as the sequence (O95076 139-225) above, with L30V counted along it

**Q.** For CCAGGCAG, which binding signal is on record?
**A.** 7.82 upbm affinity estimate (log intensity, higher = more binding, comparable within an allelic series)

**Q.** With ATTAATCA as the sequence, how does the binding signal read?
**A.** 9.65 upbm affinity estimate (log intensity, higher = more binding, comparable within an allelic series)

**Q.** ACCGCCGG was tested. Which binding signal did it give?
**A.** 7.65 upbm affinity estimate (log intensity, higher = more binding, comparable within an allelic series)

**Q.** Which binding signal does the source give for CAGACCCC here?
**A.** 7.66 upbm affinity estimate (log intensity, higher = more binding, comparable within an allelic series)

**Q.** CCCTTGCG was tested. Which binding signal did it give?
**A.** 7.6 upbm affinity estimate (log intensity, higher = more binding, comparable within an allelic series)

**Q.** Which binding signal does the source give for CAGGCCCC here?
**A.** 7.7 upbm affinity estimate (log intensity, higher = more binding, comparable within an allelic series)

target: MSX2 (Homo sapiens, UniProt P35548 130-214, F161Y); assay: PBM; 200 nM protein, PBS; details: dsDNA, one strand shown
Sequence (P35548 130-214 F161Y): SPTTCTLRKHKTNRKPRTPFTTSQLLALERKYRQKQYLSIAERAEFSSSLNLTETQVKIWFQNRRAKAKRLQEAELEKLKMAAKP

**Q.** How did the binding signal turn out when CCGGACCA was run?
**A.** 9.4 upbm affinity estimate (log intensity, higher = more binding, comparable within an allelic series)
